From PubChem
A selection: hits, their analogues and other compounds. The true share with any hit is near 2.6%.
Cruzain noTriton = qHTS Assay for Promiscuous and Specific Inhibitors of Cruzain (without detergent); Potency, µM, for inactives: max response, negative = inhibition, hits mostly inhibitors; purified cruzain, Z-FR-AMC fluorescence, no detergent; AID 1476, 2009; 200,000 tested, 2.3% active; Cruzipain (Trypanosoma cruzi), P25779;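 further: plate controls were enzyme without inhibitor for no effect and buffer without enzyme for full effect; nearly all actives have a fitted effect of over 40% in size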
Target sequence (P25779 123-467 limits assumed): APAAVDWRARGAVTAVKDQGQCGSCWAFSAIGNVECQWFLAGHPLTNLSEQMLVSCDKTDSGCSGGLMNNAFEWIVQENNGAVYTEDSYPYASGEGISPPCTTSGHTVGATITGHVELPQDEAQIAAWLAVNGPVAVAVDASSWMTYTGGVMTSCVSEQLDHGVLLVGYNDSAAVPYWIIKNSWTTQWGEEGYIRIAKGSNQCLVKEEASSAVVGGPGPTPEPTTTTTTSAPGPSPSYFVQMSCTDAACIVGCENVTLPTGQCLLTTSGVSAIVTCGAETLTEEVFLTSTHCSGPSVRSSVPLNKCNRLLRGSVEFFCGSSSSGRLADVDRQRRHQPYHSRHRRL
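Detergent-free condition (0.00005% Triton X-100) in acetate buffer pH 5.5 with DTT. 1.5 nM enzyme and compound were pre-mixed 15 min, then 2 uM Z-FR-AMC substrate added; reaction progress from fluorescence change between first and third reads (60 s).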
Cruzain inh Det = qHTS Assay for Promiscuous and Specific Inhibitors of Cruzain (with detergent); purified cruzain, Z-FR-AMC fluorescence, 0.01% Triton; Potency, µM, for the others: max response, negative = inhibition, most hits filed as inhibitors; 200,000 tested, 0.43% active;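 further: plate controls were neutral wells for no effect and buffer without enzyme for full effect; nearly all actives have a fitted effect of over 40% in size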
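Cysteine protease activity tested under reducing, mildly acidic conditions (100 mM sodium acetate pH 5.5, 5 mM DTT) plus 0.01% Triton X-100. Cruzain 1.5 nM; substrate Z-FR-AMC 2 uM; 15 min compound preincubation at room temperature.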
* = called active by the depositor; ? = inconclusive; ! = repeats disagree. The call rests on the fitted dose curve; in most records, active means well fitted curve in the direction sought with a large enough effect; inconclusive means small, poorly fitted or top-dose-only effect, or another doubt; inactive means no such curve, though single readings can be large; an effect the other way counts as inactive or inconclusive. Potency means the concentration at half of the fitted maximal effect.

SMILES | Cruzain noTriton | Cruzain inh Det
O=C(Cn1c(=O)sc2ccccc21)Nc1ccccc1 | -12% | 8%
Cc1ccc(-c2nnc(Nc3ccc(Cl)c(Cl)c3)c3ccccc23)cc1S(=O)(=O)N(C)C | 6.3µM* | -3%
O=C(NCCc1ccccc1)c1ccc(=O)oc1 | -7% | -7%
CCOc1ccc(CNS(=O)(=O)c2cc3c(cc2C)NC(=O)CO3)cc1OC | -3% | 2%
CN(C)CCN(c1ccccn1)c1ccccn1 | 8% | 11%
CCOCCCNC(=O)c1[nH]c2cc(OC)ccc2c1Sc1ccccc1 | -17% | -10%
CCOC(=O)c1cc(-c2ccccc2)sc1NC(=O)C(C)N1C(=O)NC(C)(c2ccc(Cl)cc2)C1=O (configuration not stated) | 4µM* | 0%
COc1ccccc1Nc1nc(-c2ccccc2)c(CC(=O)O)s1 | 25µM* | -13%
COc1ccc(-c2oc3ncn4nc(COc5ccc(C)cc5)nc4c3c2-c2ccc(OC)cc2)cc1 | 7% | 2%
CCN(C(=O)Cn1c(=O)n(Cc2ccccc2)c(=O)c2c1c1cc(OC)ccc1n2C)c1ccccc1 | -1% | 1%
Cc1ccc(S(=O)(=O)c2nnn3c2nc(NCCc2ccccc2)c2sccc23)cc1 | 0% | 0%
Cc1cc(C)c(-c2csc(-c3cc4ccccc4oc3=O)n2)cc1C | 5% | 0%
CSc1nnc(-c2ccco2)c(-c2ccco2)n1 | 13µM* | 14µM*
COc1ccccc1-c1c(C)nn2c(N3CCN(c4ccc(F)cc4)CC3)cc(C)nc12 | -5% | 1%
O=C(Nc1nc(-c2ccccc2)cs1)c1ccc2c(c1)S(=O)(=O)c1ccccc1C2=O | ? | -4%
Cc1cccc(C)c1NC(=O)Cn1nnc(C(=O)Nc2c(C)cccc2C)c1N | -7% | 1%
COc1ccccc1-c1nc(C#N)c(N2CCN(c3cccc(Cl)c3)CC2)o1 | ? | 22µM*
O=[N+]([O-])c1cc(C(F)(F)F)cc([N+](=O)[O-])c1N1CCN(S(=O)(=O)c2ccccc2)CC1 | -4% | -7%
Cc1ccc(Oc2c(C(F)(F)F)oc3c(CN4CCC(C)CC4)c(O)ccc3c2=O)cc1 | 7% | -1%
CN1/C(=C\C(=S)NC(=O)c2ccccc2Cl)C(C)(C)c2ccccc21 | 32µM* | 25µM*
COC(=O)/C=c1/s/c(=C(/C#N)C(=O)NCc2ccccc2)n(-c2ccccc2)c1=O | ? | 1%
O=C(Nc1ccc([N+](=O)[O-])cc1)Nc1nc(-c2ccc(Cl)s2)cs1 | 5µM* | -1%
CCOc1ccc(C2NC(=O)c3sc(=S)n(-c4ccccc4)c3N2)cc1 (configuration not stated) | -18% | -12%
Cc1nn(C)c(C)c1S(=O)(=O)N(CC(=O)NCCc1ccccc1)c1ccc(C(C)C)cc1 | ? | 0%
Cc1cc(Cl)c(OCCCN(C)C)c(Br)c1 | 5µM* | 0%
SMILES | Cruzain noTriton | Cruzain inh Det
O=C(Cc1cccs1)N/N=C/C(Br)=C/c1ccccc1 | 16µM* | 1%
CC1(C)N=C(N)NC(Nc2ccc(Br)cc2)=N1 | 20µM* | 16µM*
CCOC(=O)c1c(-c2ccc(C)cc2)csc1NC1=NS(=O)(=O)c2ccccc21 | 7.9µM* | -5%
CC(=O)NC(CC(C)C)C(=O)NC(Cc1ccccc1)C(N)=O (configuration not stated) | -1% | 3%
O=C(CCc1cn(Cc2ccccc2Cl)c2ccccc12)NC1CCCCC1 | -20% | -2%
COc1ccc(CCNC(=O)c2c(Nc3ccccc3C)sc(C(=O)c3ccccc3)c2N)cc1OC | ? | -2%
Cc1c(Cl)ccc2sc(NC(=O)CN3C(=O)c4ccccc4C3=O)nc12 | 10µM* | 0%
COc1ccc(CNC(=O)Cn2c(=O)nc(-c3ccccc3F)c3cc(Cl)ccc32)cc1OC | 2% | 3%
CCOC(=O)c1cc(-c2ccc(OC)cc2)n(CCC(=O)NCc2ccc(OC)cc2)c1C | 7% | -2%
CCC1CCc2c(sc(NC(=O)CSc3nc(-c4ccco4)cc(C(F)(F)F)n3)c2C#N)C1 (configuration not stated) | 1.3µM* | 4%
CCOc1ccc(C(=O)NCCSc2c(C)[nH]c3ccccc23)cc1OCC | 20% | -6%
CCc1ccc2c(c1)C(c1ccc([N+](=O)[O-])cc1)=NNC(c1ccc(Br)cc1)=N2 | 10µM* | -4%
Cc1c(C(=O)N2CCOCC2)oc2c1-c1nn(CC(=O)NCc3ccccc3)cc1CC2 | -7% | -3%
Cc1c(C)n(Cc2ccccc2)c2ccc(C(=O)NCc3ccc(OC(C)C)cc3)cc12 | 25µM* | 2%
Cc1nc(NC(=O)c2ccccc2)sc1-c1csc(NCCc2ccccc2)n1 | ? | -9%
C=CCn1c(=O)c2ccccc2n2c(SCC(=O)NCCc3ccccc3)nnc12 | -9% | 0%
